Measurements reported in PubChem BioAssay (Tox21).
Several values for one entry are separate records, joined by “and”; a condition that tells them apart may be missing. Equal values may be shown once. Inconclusive results are not listed. Where a call stands in place of a potency, no number is given. Activity calls are given as the source filed them. Unless noted, calls come from the whole dose curve; as a rule, active = well fitted curve in the direction sought with a large enough effect in the repeat runs; inconclusive = weak or mixed curves; inactive = no such curve, though single readings can be large; an effect the other way counts as inactive or inconclusive.

How the values were obtained:
[1] = Human pregnane X receptor (PXR) small molecule agonists, qHTS cell viability counter screen (AID 1346977); note: nearly all actives have a fitted effect of over 50% in size
Procedure, shortened: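 In each well, the PXR reporter HepG2 line was checked for viability: CellTiter-Fluor reagent added 23hr post-dosing, fluorescence read after 1hr incubation at 37C.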

[2] = Caspase-3/7 induction in HepG2 cells by small molecules, qHTS assay (AID 1346978); note: nearly all actives have a fitted effect of over 15% in size
Procedure, shortened: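 Caspase-3/7 induction was measured by Caspase-Glo 3/7 luminescence (30 min, room temperature) after a 17 hr compound exposure of wild-type HepG2 cells seeded at 2,000 per well and pre-incubated 5 hr.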

[3] = Caspase-3/7 induction in CHO-K1 cells by small molecules, qHTS cell viability counter screen (AID 1346979); note: nearly all actives have a fitted effect of over 35% in size
Procedure, shortened: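 Following a 5hr settling period, CHO-K1 cells at 1,500 per well received DMSO-dissolved compounds. Cell viability was quantified 16hr later by CellTiter-Fluor fluorescence, measured after 1hr with reagent at 37C.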

[4] = Caspase-3/7 induction in CHO-K1 cells by small molecules, qHTS assay (AID 1346980); note: nearly all actives have a fitted effect of over 15% in size
Procedure, shortened: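 Luminescent Caspase-Glo 3/7 read (30min, room temperature) quantified apoptosis induction. Cells were wild-type CHO-K1, treated with compound for 17hr at 37 C and 5% CO2.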

[5] = Caspase-3/7 induction in HepG2 cells by small molecules, qHTS cell viability counter screen (AID 1346981); note: series mostly up to about 92 µM; nearly all actives have a fitted effect of over 30% in size
Procedure, shortened: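 After a 5-hr attachment period at 37 C and 5% CO2, wild-type HepG2 cells received compounds in DMSO. Sixteen hours later CellTiter-Fluor was dispensed and the fluorescent signal quantified after a further hour.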

[6] = target: Nuclear receptor subfamily 1 group I member 2 (Homo sapiens) (UniProt O75469); experiment: Human pregnane X receptor (PXR) small molecule agonists, qHTS assay (AID 1346982); note: nearly all actives have a fitted effect of over 35% in size; note: potency is the fitted concentration of half-maximal effect
Procedure, shortened: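 Tox21 qHTS; PXR-Luc HepG2; compounds pinned from DMSO; 24 hr, 37 C; ONE-Glo luciferase detection, 30 min room temperature.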

[7] = target: Acetylcholinesterase (Homo sapiens) (UniProt P22303); experiment: Acetylcholinesterase (AChE) small molecule antagonists: colormetric cell-based qHTS assay (AID 1347395; calls by dose curve; note: nearly all actives have a fitted effect of over 30% in size; note: potency is the fitted concentration of half-maximal effect)
Procedure, shortened: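 After overnight attachment at 37 C, SH-SY5Y cells get 30 min compound exposure; detection cocktail (acetylthiocholine, DTNB) then incubates 90 min at 37 C, and absorbance reflects AChE-generated thiocholine.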

[8] = target: Acetylcholinesterase (Homo sapiens) (UniProt P22303); experiment: Acetylcholinesterase (AChE) small molecule antagonists: enzyme-based qHTS assay (AID 1347397; calls by dose curve; note: nearly all actives have a fitted effect of over 55% in size); settings: Potency: AChE enzyme activity inhibition; outcome: AChE enzyme activity inhibition
Procedure, shortened: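 First, recombinant human AChE (50 mU/mL as dispensed) received test compound or DMSO. Second, plates stood 30 min at room temperature. Third, DTNB and acetylthiocholine were added, followed by 10 min at room temperature and colorimetric detection.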

[9] = target: Acetylcholinesterase (Homo sapiens) (UniProt P22303); experiment: Acetylcholinesterase (AChE) small molecule antagonists: fluorescence cell-based qHTS assay (AID 1347398; calls by dose curve; note: nearly all actives have a fitted effect of over 50% in size; note: potency is the fitted concentration of half-maximal effect); settings: Potency: AChE activity; outcome: AChE activity
Procedure, shortened: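 Homogeneous quantitative HTS format. SH-SY5Y cells seeded at 2,000 per well settle overnight at 37 C. Compound pretreatment runs 30 min (37 C, 5% CO2); substrate/probe mix then reacts 40 min at RT before reading 490/520 nm.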

[10] = target: Acetylcholinesterase (Homo sapiens) (UniProt P22303); experiment: Acetylcholinesterase (AChE) small molecule antagonists: enzyme-based qHTS assay with human liver microsomes (AID 1347399; calls by dose curve; note: nearly all actives have a fitted effect of over 60% in size); settings: Potency: qHTS inhibition; outcome: qHTS inhibition
Procedure, shortened: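 Recombinant human AChE (50 mU/mL in the enzyme mix) and human liver microsomes (0.25 mg/mL final) were preincubated with compound and NADPH (0.25 mg/mL final) for 30 min at 37 C. Acetylthiocholine/DTNB was then added; thiocholine was read colorimetrically after 10 min at room temperature.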

[11] = target: Cytochrome P450 2D6 (Homo sapiens) (UniProt P10635); experiment: Cytochrome P450 Family 2 Subfamily D Member 6 (CYP2D6) small molecule antagonists: luciferase reporter qHTS assay (AID 1671196); note: series mostly up to about 120 µM; nearly all actives have a fitted effect of over 50% in size
Procedure, shortened: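 Room-temperature luminescent CYP2D6 activity assay: compound preincubated 10 min with enzyme–substrate mix, NADPH-initiated reaction 1 h, detection reagent 20 min before reading.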

[12] = target: Cytochrome P450 2C19 (Homo sapiens) (UniProt P33261); experiment: Cytochrome P450 Family 2 Subfamily C Member 19 (CYP2C19) small molecule antagonists: luciferase reporter qHTS assay (AID 1671197); note: nearly all actives have a fitted effect of over 65% in size; note: potency is the fitted concentration of half-maximal effect
Procedure, shortened: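 P450-Glo CYP2C19 system: enzyme-substrate mix with compound 10 min at room temperature, then NADPH regeneration solution, 1 h at 37C. Proluciferin-to-luciferin conversion detected by luminescence after 20 min with detection reagent; ketoconazole as positive control.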

[13] = target: Cytochrome P450 1A2 (Homo sapiens) (UniProt P05177); experiment: Cytochrome P450 Family 1 Subfamily A Member 2 (CYP1A2) small molecule antagonists: luciferase reporter qHTS assay (AID 1671199); note: nearly all actives have a fitted effect of over 50% in size; note: potency is the fitted concentration of half-maximal effect
Procedure, shortened: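 Room-temperature CYP1A2 reaction with proluciferin substrate: compounds added from DMSO, 10 min preincubation, NADPH regeneration for 1 h. Luciferin detection reagent then added; luminescence recorded as RLU.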

[14] = target: Cytochrome P450 3A4 (Homo sapiens) (UniProt P08684); experiment: Cytochrome P450 Family 3 Subfamily A Member 4 (CYP3A4) small molecule antagonists: luciferase reporter qHTS assay (AID 1671201)
Procedure, shortened: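 CYP3A4 activity was followed with a P450-Glo proluciferin substrate. Test compounds in DMSO were preincubated 10 min; NADPH regeneration then ran 1 h, and light output was read 20 min after detection reagent.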

[15] = target: Voltage-gated inwardly rectifying potassium channel KCNH2 (Homo sapiens) (UniProt Q12809); experiment: Human Ether-a-go-go-Related Gene (hERG) channel small molecule antagonists: fluorescence cell-based qHTS assay (AID 1671200)
Procedure, shortened: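 In this thallium-flux screen, overnight-cultured U2OS cells bearing the channel are dye-loaded in darkness for an hour, rested 10 min at room temperature, and then monitored kinetically at 480/540 nm for two minutes post-stimulus.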

[16] = target: Cytochrome P450 2C9 (Homo sapiens) (UniProt P11712); experiment: Cytochrome P450 Family 2 Subfamily C Member 9 (CYP2C9) small molecule antagonists: luciferase reporter qHTS assay (AID 1671198); note: nearly all actives have a fitted effect of over 50% in size; note: potency is the fitted concentration of half-maximal effect
Procedure, shortened: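 Enzyme-substrate mix preincubated with compound 10 min at room temperature; reaction started with NADPH regeneration solution, 1 h 37C. Luminescent luciferin product read after 20 min detection reagent.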

[17] = target: Nuclear receptor subfamily 1 group I member 2 (Rattus norvegicus) (UniProt Q9R1A7); experiment: Rat pregnane X receptor (rPXR) activation by small molecules, qHTS assay (AID 1346983); settings: rPXR luciferase reporter cells, One-Glo luminescence, 24 h; hits give high values; note: nearly all actives have a fitted effect of over 20% in size
Procedure, shortened: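 Luminescent readout (One-Glo luciferase, 30 min room temperature) followed 24 hr compound treatment at 37 C of rPXR cells plated 2,000 per well and preincubated 5hr; qHTS format with compounds delivered in DMSO.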

[18] = target: Nuclear receptor subfamily 1 group I member 2 (Homo sapiens) (UniProt O75469); experiment: CYP3A4 induction through human pregnane X receptor (PXR) by small molecules, qHTS assay (AID 1346984); note: nearly all actives have a fitted effect of over 40% in size
Procedure, shortened: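 Cells (DPX-2; HepG2 with PXR element plus CYP3A4-promoter luciferase) settled 5hr, then were treated 24hr at 37C. A 3hr, 3uM-final Luciferin-IPA step preceded luminescence measurement with One-Glo.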

[19] = target: Nuclear receptor subfamily 1 group I member 2 (Homo sapiens) (UniProt O75469); experiment: Human pregnane X receptor (PXR) activation by small molecules, qHTS assay (AID 1346985); note: nearly all actives have a fitted effect of over 40% in size
Procedure, shortened: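 DPX-2 cells (HepG2 co-transfected with a PXR response element and a CYP3A4-promoter luciferase construct) were seeded at 2,000 per well, rested 5 hr at 37C, then exposed to DMSO-dissolved compounds for 24 hr. Activation was read as luciferase luminescence.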

Cytochrome P450 2D6 (Homo sapiens), sequence (P10635 whole entry, looked up): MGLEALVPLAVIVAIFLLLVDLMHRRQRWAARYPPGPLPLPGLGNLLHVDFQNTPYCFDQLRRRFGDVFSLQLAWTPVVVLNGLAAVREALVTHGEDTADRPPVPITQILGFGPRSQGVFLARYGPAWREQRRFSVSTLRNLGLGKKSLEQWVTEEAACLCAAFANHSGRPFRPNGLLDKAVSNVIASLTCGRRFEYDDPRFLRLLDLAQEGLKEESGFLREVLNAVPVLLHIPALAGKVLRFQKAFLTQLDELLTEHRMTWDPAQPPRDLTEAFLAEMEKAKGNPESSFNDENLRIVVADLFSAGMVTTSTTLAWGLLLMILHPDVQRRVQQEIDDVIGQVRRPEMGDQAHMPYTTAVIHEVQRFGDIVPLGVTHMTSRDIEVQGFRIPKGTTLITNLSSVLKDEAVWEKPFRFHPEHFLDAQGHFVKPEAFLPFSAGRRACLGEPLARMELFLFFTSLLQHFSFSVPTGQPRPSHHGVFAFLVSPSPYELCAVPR
Cytochrome P450 3A4 (Homo sapiens), sequence (P08684 whole entry, looked up): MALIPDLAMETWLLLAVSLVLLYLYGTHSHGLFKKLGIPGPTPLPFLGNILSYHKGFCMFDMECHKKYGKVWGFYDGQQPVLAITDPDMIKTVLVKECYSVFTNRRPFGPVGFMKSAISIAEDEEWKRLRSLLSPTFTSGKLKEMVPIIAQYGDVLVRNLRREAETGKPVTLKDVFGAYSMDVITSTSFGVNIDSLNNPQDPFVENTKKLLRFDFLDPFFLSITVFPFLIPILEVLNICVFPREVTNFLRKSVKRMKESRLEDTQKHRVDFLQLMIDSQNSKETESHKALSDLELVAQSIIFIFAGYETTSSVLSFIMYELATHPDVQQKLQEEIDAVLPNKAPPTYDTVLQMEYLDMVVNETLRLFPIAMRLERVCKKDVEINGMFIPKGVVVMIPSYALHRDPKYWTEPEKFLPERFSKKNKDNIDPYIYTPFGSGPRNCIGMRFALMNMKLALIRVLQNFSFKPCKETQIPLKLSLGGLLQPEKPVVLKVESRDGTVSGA
Nuclear receptor subfamily 1 group I member 2 (Homo sapiens), sequence (O75469 whole entry, looked up): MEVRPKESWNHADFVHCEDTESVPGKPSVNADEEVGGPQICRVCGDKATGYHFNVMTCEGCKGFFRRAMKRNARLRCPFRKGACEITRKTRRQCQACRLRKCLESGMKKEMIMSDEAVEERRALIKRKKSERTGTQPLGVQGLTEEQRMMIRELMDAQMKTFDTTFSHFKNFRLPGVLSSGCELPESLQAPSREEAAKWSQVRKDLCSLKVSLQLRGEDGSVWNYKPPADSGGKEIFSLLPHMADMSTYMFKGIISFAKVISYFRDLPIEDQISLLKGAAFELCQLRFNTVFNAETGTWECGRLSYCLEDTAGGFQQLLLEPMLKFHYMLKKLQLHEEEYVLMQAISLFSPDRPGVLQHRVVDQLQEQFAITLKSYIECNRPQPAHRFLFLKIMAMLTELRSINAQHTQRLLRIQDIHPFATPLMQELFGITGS
Voltage-gated inwardly rectifying potassium channel KCNH2 (Homo sapiens), sequence (Q12809 whole entry, looked up): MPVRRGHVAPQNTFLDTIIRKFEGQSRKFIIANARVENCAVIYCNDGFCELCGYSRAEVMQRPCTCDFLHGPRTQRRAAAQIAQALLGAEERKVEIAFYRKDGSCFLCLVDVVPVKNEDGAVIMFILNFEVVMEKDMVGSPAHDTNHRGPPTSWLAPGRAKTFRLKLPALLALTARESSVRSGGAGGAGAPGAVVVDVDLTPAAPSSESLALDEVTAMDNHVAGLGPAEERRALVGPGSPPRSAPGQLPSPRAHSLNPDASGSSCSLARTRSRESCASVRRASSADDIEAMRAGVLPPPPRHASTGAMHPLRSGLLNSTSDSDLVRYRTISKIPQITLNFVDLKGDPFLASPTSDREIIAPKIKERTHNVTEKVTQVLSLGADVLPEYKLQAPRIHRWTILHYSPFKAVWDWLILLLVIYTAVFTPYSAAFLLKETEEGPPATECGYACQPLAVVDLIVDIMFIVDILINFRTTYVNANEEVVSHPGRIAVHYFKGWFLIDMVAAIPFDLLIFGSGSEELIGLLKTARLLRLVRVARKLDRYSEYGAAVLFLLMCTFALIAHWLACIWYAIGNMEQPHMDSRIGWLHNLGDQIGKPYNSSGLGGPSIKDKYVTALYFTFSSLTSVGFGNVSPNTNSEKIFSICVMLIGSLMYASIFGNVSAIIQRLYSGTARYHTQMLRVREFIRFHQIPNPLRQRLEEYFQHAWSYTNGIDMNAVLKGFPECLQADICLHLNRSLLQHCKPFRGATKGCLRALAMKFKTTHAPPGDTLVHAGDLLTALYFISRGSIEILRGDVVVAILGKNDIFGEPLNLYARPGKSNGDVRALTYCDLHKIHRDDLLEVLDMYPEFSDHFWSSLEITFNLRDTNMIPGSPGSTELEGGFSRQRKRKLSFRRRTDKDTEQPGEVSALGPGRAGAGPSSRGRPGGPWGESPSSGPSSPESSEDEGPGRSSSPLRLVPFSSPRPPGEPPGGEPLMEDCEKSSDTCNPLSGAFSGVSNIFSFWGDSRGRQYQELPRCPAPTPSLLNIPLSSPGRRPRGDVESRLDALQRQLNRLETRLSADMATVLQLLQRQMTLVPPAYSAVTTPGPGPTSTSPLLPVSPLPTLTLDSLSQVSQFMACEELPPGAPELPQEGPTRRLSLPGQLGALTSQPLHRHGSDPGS
Cytochrome P450 1A2 (Homo sapiens), sequence (P05177 whole entry, looked up): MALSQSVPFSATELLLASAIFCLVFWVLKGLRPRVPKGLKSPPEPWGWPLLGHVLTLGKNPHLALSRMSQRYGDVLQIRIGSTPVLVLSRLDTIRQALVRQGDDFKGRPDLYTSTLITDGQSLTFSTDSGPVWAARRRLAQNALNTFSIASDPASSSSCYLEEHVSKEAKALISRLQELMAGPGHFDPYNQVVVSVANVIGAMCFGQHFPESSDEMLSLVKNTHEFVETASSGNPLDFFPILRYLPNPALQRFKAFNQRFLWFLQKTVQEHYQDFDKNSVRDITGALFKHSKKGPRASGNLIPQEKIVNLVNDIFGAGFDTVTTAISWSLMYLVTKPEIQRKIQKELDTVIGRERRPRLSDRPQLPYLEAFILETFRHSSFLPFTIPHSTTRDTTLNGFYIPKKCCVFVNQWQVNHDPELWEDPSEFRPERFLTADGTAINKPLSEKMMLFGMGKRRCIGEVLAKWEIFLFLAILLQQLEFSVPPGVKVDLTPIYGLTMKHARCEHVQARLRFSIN
Acetylcholinesterase (Homo sapiens), sequence (P22303 whole entry, looked up): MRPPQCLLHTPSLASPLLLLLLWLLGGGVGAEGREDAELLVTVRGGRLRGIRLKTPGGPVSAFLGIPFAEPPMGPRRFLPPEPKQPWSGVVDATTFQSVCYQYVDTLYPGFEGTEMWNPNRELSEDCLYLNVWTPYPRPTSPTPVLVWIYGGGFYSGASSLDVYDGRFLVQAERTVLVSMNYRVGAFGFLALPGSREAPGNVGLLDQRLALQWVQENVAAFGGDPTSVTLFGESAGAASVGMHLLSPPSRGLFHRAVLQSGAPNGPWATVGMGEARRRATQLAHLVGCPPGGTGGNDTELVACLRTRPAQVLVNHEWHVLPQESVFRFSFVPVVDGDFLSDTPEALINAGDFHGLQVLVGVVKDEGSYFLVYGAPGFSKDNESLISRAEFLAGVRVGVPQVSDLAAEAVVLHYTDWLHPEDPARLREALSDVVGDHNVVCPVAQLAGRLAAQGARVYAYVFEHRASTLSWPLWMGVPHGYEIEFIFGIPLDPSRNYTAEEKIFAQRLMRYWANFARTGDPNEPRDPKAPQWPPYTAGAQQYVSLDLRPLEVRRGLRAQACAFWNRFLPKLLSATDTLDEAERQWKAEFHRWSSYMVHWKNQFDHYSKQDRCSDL
Cytochrome P450 2C19 (Homo sapiens), sequence (P33261 whole entry, looked up): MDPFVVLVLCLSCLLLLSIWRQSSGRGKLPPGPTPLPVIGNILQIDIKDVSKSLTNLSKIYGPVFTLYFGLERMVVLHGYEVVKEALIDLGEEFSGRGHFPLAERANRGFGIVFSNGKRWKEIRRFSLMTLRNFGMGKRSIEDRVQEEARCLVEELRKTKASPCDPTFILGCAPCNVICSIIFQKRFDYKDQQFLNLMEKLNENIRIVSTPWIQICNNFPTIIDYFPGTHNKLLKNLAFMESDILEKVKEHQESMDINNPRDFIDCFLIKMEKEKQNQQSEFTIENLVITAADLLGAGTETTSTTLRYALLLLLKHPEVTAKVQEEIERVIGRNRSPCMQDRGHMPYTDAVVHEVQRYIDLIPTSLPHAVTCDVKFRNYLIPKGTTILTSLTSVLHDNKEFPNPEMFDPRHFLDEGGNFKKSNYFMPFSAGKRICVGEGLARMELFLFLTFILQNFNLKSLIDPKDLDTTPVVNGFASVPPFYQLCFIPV
Cytochrome P450 2C9 (Homo sapiens), sequence (P11712 whole entry, looked up): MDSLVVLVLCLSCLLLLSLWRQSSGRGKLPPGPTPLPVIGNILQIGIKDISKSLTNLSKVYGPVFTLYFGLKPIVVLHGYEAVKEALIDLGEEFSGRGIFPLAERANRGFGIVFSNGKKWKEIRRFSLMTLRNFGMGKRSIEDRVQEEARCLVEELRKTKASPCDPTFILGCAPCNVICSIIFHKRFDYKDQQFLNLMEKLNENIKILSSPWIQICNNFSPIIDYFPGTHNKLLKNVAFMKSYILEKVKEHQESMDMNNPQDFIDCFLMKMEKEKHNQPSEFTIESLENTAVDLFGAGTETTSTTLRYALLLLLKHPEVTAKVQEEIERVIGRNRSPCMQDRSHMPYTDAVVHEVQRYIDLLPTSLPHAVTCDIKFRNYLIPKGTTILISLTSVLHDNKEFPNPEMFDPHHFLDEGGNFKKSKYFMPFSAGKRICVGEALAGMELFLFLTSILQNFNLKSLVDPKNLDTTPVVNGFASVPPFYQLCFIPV

Row | SMILES | Potency [1] | Potency [2] | Potency [3] | Potency [4] | Potency [5] | Potency [6] | Potency [7] | Potency [8] | Potency [9] | Potency [10] | Potency [11] | Potency [12] | Potency [13] | Potency [14] | Potency [15] | Potency [16] | max activation [17] | outcome [18] | Potency [19]
1 | CCCCC1C(=O)NC(=O)N(C2CCCCC2)C1=O (configuration not stated) | inactive | inactive | inactive | inactive | inactive | inactive | inactive | inactive | inactive | inactive | inactive | 27.5 µM (active) | inactive | inactive |  |  |  |  | 
2 | CON(C)C(=O)Nc1ccc(Cl)cc1 | inactive | inactive | inactive | inactive | inactive | 48.6 µM (active) | inactive | inactive | inactive | inactive | inactive | 39.9 µM (active) | 7.1 µM (active) | inactive |  |  |  |  | 
3 | CC(C)c1ccc(NC(=O)N(C)C)cc1 | inactive | inactive | inactive | inactive | inactive | 30.6 µM (active) | inactive | inactive | inactive | inactive | inactive | 31.7 µM (active) | 15.9 µM (active) | inactive | inactive |  |  |  | 
4 | CC(=O)OC(c1ccccc1)C(Cl)(Cl)Cl (configuration not stated) | inactive | inactive | inactive | inactive | inactive | inactive | inactive | inactive | inactive | inactive | inactive | inactive | inactive | inactive |  |  |  |  | 
5 | CCCCCCCCP(=O)(O)O | inactive | inactive | inactive | inactive | inactive | inactive | inactive | inactive | inactive |  | inactive | inactive |  | inactive | inactive | inactive |  |  | 
6 | CCCN(CCC)c1c([N+](=O)[O-])cc(C(C)C)cc1[N+](=O)[O-] | inactive | inactive | inactive | inactive | inactive |  | inactive | inactive | inactive |  | inactive | 8.75 µM (active) and 5.03 µM (active) | 27.7 µM (active) and 35.6 µM (active) |  | inactive | 27.7 µM (active) and 31.7 µM (active) |  |  | 
7 | CCCCCCCCCCCCCCCl | inactive | inactive | inactive | inactive | inactive | 61.4 µM (active) | inactive | inactive |  | inactive | inactive | inactive |  |  | inactive | inactive |  |  | 
8 | COC(=O)C1(O)c2ccccc2-c2ccccc21 | inactive | inactive | inactive | inactive | inactive |  | inactive | inactive | inactive | inactive | inactive | 79.6 µM (active) | 25.2 µM (active) |  |  |  |  |  | 
9 | CCOP(=S)(OCC)SCSc1cc(Cl)ccc1Cl | inactive | inactive | inactive | inactive | inactive |  | inactive | inactive | inactive | inactive | inactive | inactive | inactive | inactive | inactive | inactive |  |  | 
10 | CCOP(=S)(S)OCC | inactive | inactive | inactive | inactive | inactive |  | 16.7 µM (active) | inactive | 42.1 µM (active) | inactive | inactive | 33.4 µM (active) |  | inactive | inactive | 21.1 µM (active) |  |  | 
11 | O=C(Cc1ccccc1)OCCc1ccccc1 | inactive | inactive | inactive | inactive | inactive |  | inactive | inactive | inactive | inactive | inactive | 2.52 µM (active) | 10 µM (active) | inactive |  | 20 µM (active) |  |  | 
12 | O=CC=O | inactive | inactive | inactive | inactive | inactive |  | inactive | inactive | inactive | inactive | inactive | inactive | inactive | inactive | inactive | inactive | -4.84% (inactive) | inactive | inactive
13 | O=S(=O)(Cl)Cl | inactive | inactive | inactive | inactive | inactive |  | inactive | inactive | inactive | inactive | inactive |  | inactive | inactive | inactive | inactive |  |  | 
14 | FC(Cl)(Cl)C(F)(Cl)Cl | inactive | inactive | inactive | inactive | inactive |  | inactive | inactive | inactive | inactive | inactive | inactive |  | inactive | inactive | inactive |  |  | 
15 | C[C@]12CC[C@H]3[C@@H](CCC4=CC(=O)CC[C@@H]43)[C@@H]1CC[C@@H]2OC(=O)CCc1ccccc1 | inactive | inactive | inactive | inactive | inactive | inactive |  | inactive | inactive | inactive | inactive | inactive | inactive | inactive |  | 30.9 µM (active) |  |  | 
